Hits are enriched below; roughly 2.4% of the tested compounds scored in any of these assays.
Pol iota inh: blocks human DNA polymerase iota activity; Q9UNA4; Pol iota fluorescent replication assay, 10 min; Potency, µM (titrated, usually from 115 µM), for inactives: at the highest dose activity, negative = inhibition, usual class: inhibitors; hit rate 1% among 390,000; AID 588590; further: potency means the concentration at half of the fitted maximal effect
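Fluorescent replication assay read twice, at 0 min and 10 min after adding 50 nM (final) substrate. Enzyme (10 nM) and compounds were first incubated 15 min at room temperature; enzyme-free buffer wells were negative controls.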
APE1 inh: APE1 (human) endonuclease inhibition; recombinant APE1, TAMRA/BHQ-2 abasic DNA cleavage fluorescence; Potency, µM (top dose mostly 65.8 µM), for the others: at the highest dose activity change, negative = inhibition, most hits filed as inhibitors; hit rate 0.35% among 350,000;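 further: potency means the concentration at half of the fitted maximal effect; plate controls were vehicle for no effect and reference inhibitor for full effect; nearly all actives have a fitted effect of over 55% in size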
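APE1 at 0.75 nM preincubated 15 min at room temperature with compound. Reaction then started with 50 nM double-stranded THF-abasic substrate labelled with TAMRA/BHQ-2, and 525/598 nm fluorescence read kinetically. Activity taken as third-minus-first read difference, normalized to DMSO and NSC13755 controls.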
Pol beta inh: DNA polymerase beta (human) inhibition | Pol beta primer extension/strand displacement, fluorescence kinetic | Potency, µM (highest dose often 114 µM), without a hit: top-dose activity change, negative = inhibition, most hits filed as inhibitors | hit rate 1.3% among 340,000; further: potency means the concentration at half of the fitted maximal effect; on the % scale 0 is the no-effect control and ±100 the full control effect
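Homogeneous kinetic assay of primer extension and strand displacement by 10 nM Pol beta, preincubated 15 min at room temperature with compound before 50 nM substrate (final) was added. Read at 0 and 10 min; four-parameter Hill fit.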
Pol kappa inh-1: blocks human DNA polymerase kappa activity | AID 588579 | hit rate 0.53% among 400,000 | Potency, µM (highest dose often 107 µM), for the others: top-dose activity, negative = inhibition, hits mostly inhibitors | purified Pol kappa, fluorescent DNA synthesis assay, 10 min | Q9UBT6; further: potency means the concentration at half of the fitted maximal effect; on the % scale 0 is the no-effect control and ±100 the full control effect
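Kinetic fluorescence readout at 0 and 10 min followed reaction start with substrate at 50 nM final. Beforehand, enzyme (10 nM Pol kappa) stood 15 min with compound at room temperature; buffer-only wells were negative controls.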
GLS inh: inhibitors of human glutaminase (GLS) | O94925 | GLS enzymatic activity, qHTS titration | Potency, µM (top dose mostly 45.5 µM), for inactives: at the highest dose activity change, negative = inhibition, hits mostly inhibitors | hit rate 0.21% among 410,000 | AID 624170; further: potency means the concentration at half of the fitted maximal effect; on the % scale 0 is the no-effect control and ±100 the full control effect
Target sequence (O94925 whole entry, looked up): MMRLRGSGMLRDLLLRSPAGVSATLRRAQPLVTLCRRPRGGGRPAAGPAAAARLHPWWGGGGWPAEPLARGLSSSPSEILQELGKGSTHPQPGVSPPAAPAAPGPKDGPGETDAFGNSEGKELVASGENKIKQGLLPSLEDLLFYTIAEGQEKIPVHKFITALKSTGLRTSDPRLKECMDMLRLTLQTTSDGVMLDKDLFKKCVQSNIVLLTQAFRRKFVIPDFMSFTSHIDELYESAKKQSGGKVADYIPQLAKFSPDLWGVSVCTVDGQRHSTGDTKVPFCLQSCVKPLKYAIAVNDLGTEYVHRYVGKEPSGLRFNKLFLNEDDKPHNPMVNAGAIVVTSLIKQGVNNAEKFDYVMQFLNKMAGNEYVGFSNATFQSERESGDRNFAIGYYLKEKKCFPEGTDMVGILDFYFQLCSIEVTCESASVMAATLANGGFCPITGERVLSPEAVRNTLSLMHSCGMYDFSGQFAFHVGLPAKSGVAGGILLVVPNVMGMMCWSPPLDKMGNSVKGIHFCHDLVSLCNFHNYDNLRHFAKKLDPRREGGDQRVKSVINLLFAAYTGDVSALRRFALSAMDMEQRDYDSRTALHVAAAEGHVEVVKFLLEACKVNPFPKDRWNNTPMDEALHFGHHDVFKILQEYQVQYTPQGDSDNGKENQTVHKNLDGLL
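Glutamate formation by hKGA was monitored fluorometrically using coupled glutamate oxidase, HRP and Amplex Red. Substrate was added as 1 mM L-glutamine solution; incubation was 30 min at RT after an initial read.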
Pol eta inh-1: blocks human DNA polymerase eta activity. Q9Y253. recombinant Pol eta, fluorescent DNA replication assay. Potency, µM (highest dose often 114 µM), for the others: top-dose activity change, negative = inhibition, most hits filed as inhibitors. hit rate 1.2% among 390,000. AID 588591; further: potency means the concentration at half of the fitted maximal effect; on the % scale 0 is the no-effect control and ±100 the full control effect
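Fluorescent replication assay: 50 nM final substrate added after a 15 min room-temperature compound preincubation with 10 nM enzyme. Signal taken at 0 min and again at 10 min.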
POLI cherry-pick: Human Pol iota inhibitor confirmatory assay. shares compounds with Pol kappa inh-1. Pol iota primer extension, TAMRA/BHQ fluorescence. Potency, µM, hits mostly inhibitors. hit rate 77% among 1,500; further: potency means the concentration at half of the fitted maximal effect
GALK inh confirm: galactokinase (human) inhibition, confirmation. shares compounds with Pol eta inh-1. purified GALK, Kinase-Glo ATP depletion luminescence. Potency, µM (highest dose often 115 µM), without a hit: at the highest dose activity, negative = inhibition, most hits filed as inhibitors. hit rate 70% among 150. AID 2015
GALK redox cs: counter-screen for GALK inhibitors: redox cycling H2O2 generation; shares compounds with Pol eta inh-1; Phenol red-HRP H2O2 redox cycling, absorbance 600 nm; Potency, µM (titrated, usually from 115 µM), for the others: at the highest dose activity change, negative = H2O2 signal, hits mostly inhibitors; hit rate 40% among 150
HEK293 tox: HEK-293 cytotoxicity, GALK inhibitor secondary; shares compounds with Pol eta inh-1; HEK-293 viability, ATP luminescence (CellTiter-Glo), 24/48 h; Potency, µM (top dose mostly 46.1 µM), for the others: at the top dose activity change, negative = cytotoxicity, usual class: inhibitors; hit rate 10% among 170; AID 2547; further: potency means the concentration at half of the fitted maximal effect; on the % scale 0 is the no-effect control and ±100 the full control effect
Pol kappa inh-2: Pol kappa (human) inhibition, cherry-pick confirmation; shares compounds with Pol eta inh-1; purified Pol-kappa, fluorescent strand-displacement substrate; Potency, µM, actives largely listed as inhibitors; hit rate 76% among 920; AID 720501; further: potency means the concentration at half of the fitted maximal effect
Pol eta inh-2: Pol eta (human) inhibition, cherry-pick confirmation | shares compounds with Pol eta inh-1 | Pol eta primer extension, TAMRA/BHQ fluorescence, 10 min | Potency, µM, usual class: inhibitors | hit rate 64% among 2,600 | AID 720502; further: potency means the concentration at half of the fitted maximal effect
Starred values were filed as active, the others as inactive; ? = inconclusive; nt = not tested or not shown; [ ] = dose if it differs, or a comment. The call rests on the fitted dose curve; in most records, active means well fitted curve in the direction sought with a large enough effect; inconclusive means small, poorly fitted or top-dose-only effect, or another doubt; inactive means no such curve, though single readings can be large; an effect the other way counts as inactive or inconclusive.

SMILES | Pol iota inh | APE1 inh | Pol beta inh | Pol kappa inh-1 | GLS inh | Pol eta inh-1 | POLI cherry-pick | Pol kappa inh-2 | Pol eta inh-2 | others
COc1cc2c(cc1OC)[C@H](C)N(C(=O)COc1ccccc1)CC2 | 3% | -2% | 13% | 8% | -7% | -22% | nt | nt | nt
Cc1ccc(S(=O)(=O)/N=C2\C=C(Nc3cccc(C(=O)O)c3)C(=O)c3ccccc32)cc1 | 4µM* | -13% | ? | 3% | -3% | 32µM* | 75* | nt | 48*
Cc1ccc(C(=O)Nc2ccc(-c3nc4ccccc4[nH]3)cc2)cc1Br | nt | nt | nt | nt | nt | nt | 67* | nt | ?
C=CCNC(=O)COC(=O)c1c2c(nc3ccccc13)CCC2 | 22µM* | 23% | 22µM* | 89µM* | 3% | 35µM* | ? | nt | 54*
O=C(CCCCCNC(=O)N1CCn2c1nc1ccccc12)N[C@@H](C(=O)O)c1ccccc1 | -18% | 6% | -4% | 8% | 2% | -8% | nt | nt | nt
CSc1cccc(NC(=O)C2CCN(S(=O)(=O)c3cnc[nH]3)CC2)c1 | -21% | -10% | 39% | -5% | 4% | 2% | nt | nt | nt
O=C(Cc1cccc2ccccc12)N/N=C/c1ccc(F)cc1 | 18% | 13% | -2% | 2%[60.1 µM] | ? | -9% | nt | nt | nt
CCc1cccc2c3c([nH]c12)[C@@](CC)(CC(=O)O)OCC3 | nt | nt | nt | 1%[19.4 µM] | 11% | nt | nt | nt | nt
CC(C)[C@H](NC(=O)C1CC(=O)N(c2ccc3c(c2)OCO3)C1)C(=O)NC1CCCC1 (stereo partly specified) | 16% | 10% | ? | 5% | ? | 32µM* | ? | nt | 76*
COc1ccccc1Nc1cc2ccccc2c(=O)[nH]1 | nt | nt | nt | nt | nt | nt | 42* | nt | 27*
NC1=NC(=O)/C(=C/c2ccc(-c3ccc(S(N)(=O)=O)cc3)o2)S1 | 45µM* | -6% | ? | 79µM* | -4% | 22µM* | 34* | 21* | 54*
COc1ccc(/C=C/C(=O)NC(=S)Nc2cc([N+](=O)[O-])ccc2O)cc1OC | 16µM* | -9% | 18µM* | ? | -5% | 25µM* | 75* | nt | 30*
O=C(O)COc1ccccc1C=NNc1ccc([N+](=O)[O-])cc1S(=O)(=O)Nc1ccc(Cl)cc1 | ? | -4% | nt | -34% | ? | 22µM* | 84* | ? | 48*
O=C(O)CCCNC1=NCCC1 | -3% | 4% | 0% | -1% | 1% | -5% | nt | nt | nt
